From the supplement of paper PMC11732987, “Enantioselective OTUD7B fragment discovery through chemoproteomics screening and high-throughput optimisation” (Communications Chemistry, 2025)

How the values were obtained:
Test in all cases: log2 ratio of Biotin-Ahx-Ub-VS probe labelling (fragment/DMSO); higher = less target engagement (more negative = stronger competition), active = hit call of the paper (q ≤ 0.05, log2 ratio ≤ -1)
Conditions in all cases: compound concentration: 200 uM; treatment time: 3 h
[1] = target: T1, USP42 (UniProt Q9H9J4)
T1 sequence (whole entry): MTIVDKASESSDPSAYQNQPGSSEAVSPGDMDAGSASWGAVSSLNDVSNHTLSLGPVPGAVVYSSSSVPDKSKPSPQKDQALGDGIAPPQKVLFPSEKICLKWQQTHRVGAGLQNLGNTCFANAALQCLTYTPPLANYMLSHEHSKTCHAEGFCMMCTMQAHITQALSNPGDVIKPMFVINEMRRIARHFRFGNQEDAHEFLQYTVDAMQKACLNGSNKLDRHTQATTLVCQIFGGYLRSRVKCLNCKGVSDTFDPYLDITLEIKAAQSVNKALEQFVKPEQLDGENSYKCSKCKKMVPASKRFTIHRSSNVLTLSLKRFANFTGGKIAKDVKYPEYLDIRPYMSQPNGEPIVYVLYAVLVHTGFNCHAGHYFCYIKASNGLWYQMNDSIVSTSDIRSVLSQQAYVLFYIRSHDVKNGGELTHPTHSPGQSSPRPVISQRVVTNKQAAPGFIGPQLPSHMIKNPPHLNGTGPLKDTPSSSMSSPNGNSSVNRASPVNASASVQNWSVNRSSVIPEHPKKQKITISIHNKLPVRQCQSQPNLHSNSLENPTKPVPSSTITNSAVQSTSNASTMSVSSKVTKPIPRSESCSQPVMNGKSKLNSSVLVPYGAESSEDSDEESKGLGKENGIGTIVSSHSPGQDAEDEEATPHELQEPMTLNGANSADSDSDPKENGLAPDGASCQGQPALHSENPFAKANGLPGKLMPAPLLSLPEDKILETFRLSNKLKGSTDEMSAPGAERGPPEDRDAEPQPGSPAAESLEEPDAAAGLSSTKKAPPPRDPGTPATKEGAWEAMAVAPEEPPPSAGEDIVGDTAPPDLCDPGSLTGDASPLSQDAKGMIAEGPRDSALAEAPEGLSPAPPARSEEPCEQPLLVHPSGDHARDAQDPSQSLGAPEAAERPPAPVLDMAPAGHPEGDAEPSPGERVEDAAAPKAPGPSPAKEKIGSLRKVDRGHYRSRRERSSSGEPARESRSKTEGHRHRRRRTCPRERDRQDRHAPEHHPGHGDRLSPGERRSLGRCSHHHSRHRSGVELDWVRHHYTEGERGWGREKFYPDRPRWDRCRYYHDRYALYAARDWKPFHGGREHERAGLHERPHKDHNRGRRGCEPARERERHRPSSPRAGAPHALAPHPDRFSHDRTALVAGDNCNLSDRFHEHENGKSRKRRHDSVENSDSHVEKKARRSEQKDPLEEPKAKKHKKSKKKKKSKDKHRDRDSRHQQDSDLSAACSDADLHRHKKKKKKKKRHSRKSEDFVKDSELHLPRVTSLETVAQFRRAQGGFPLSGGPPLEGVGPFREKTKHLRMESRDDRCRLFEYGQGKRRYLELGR
In short: (§1)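 Labelled DUBs from HEK293T lysate were NeutrAvidin-enriched, digested with LysC and trypsin, and run by diaPASEF LC-MS/MS. Before that, each 495 µg sample in Tris/CHAPS/IGEPAL buffer with protease inhibitors was treated in triplicate with fragment at 200 µM or vehicle for 3 h, then with Biotin-Ahx-Ub-VS at 0.5 µM final for 1 h. Values are average log2 ratios of fragment over vehicle by unpaired t-test, based on global-median-normalised Spectronaut label-free quantities from proteins with ≥2 unique peptides.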

[2] = target: USP46 (UniProt P62068)
In short: as §1

[3] = target: T2, USP47 (UniProt Q96K76)
T2 sequence (whole entry): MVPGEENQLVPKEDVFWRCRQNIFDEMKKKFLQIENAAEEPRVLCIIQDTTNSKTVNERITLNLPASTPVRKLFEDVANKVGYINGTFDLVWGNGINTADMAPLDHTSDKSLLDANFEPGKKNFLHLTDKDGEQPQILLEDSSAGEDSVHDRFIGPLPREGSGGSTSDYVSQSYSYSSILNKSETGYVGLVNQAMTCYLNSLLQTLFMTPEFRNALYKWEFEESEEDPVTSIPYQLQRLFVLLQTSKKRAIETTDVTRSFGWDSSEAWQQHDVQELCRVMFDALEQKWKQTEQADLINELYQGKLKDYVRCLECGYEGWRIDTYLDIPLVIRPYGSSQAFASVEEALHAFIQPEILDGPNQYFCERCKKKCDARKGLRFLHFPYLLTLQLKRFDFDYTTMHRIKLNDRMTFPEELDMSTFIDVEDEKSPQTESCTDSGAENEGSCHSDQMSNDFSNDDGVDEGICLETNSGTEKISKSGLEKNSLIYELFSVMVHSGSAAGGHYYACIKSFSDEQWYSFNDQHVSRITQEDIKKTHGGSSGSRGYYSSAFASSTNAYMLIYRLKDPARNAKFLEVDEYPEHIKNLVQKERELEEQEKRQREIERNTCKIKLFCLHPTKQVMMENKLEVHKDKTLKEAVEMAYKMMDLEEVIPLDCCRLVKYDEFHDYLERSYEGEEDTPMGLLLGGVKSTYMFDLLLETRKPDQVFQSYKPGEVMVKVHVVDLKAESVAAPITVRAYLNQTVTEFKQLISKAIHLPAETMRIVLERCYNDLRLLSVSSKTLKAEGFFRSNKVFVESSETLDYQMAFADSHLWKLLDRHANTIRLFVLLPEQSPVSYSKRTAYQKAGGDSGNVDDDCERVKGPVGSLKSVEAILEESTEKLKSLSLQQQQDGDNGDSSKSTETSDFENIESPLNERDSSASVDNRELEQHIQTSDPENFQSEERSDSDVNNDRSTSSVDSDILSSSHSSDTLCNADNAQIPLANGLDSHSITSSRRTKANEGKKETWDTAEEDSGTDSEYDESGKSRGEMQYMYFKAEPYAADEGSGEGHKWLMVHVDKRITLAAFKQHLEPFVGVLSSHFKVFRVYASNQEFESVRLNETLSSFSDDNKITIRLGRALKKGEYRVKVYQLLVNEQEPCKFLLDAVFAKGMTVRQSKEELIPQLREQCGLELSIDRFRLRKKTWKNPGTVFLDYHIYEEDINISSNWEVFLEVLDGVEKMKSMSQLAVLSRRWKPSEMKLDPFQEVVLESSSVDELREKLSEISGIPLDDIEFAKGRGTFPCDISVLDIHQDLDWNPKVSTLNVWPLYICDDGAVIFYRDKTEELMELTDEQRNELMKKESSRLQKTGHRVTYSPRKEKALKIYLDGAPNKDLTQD
In short: as §1

[4] = target: T3, USP48 (UniProt Q86UV5)
T3 sequence (whole entry): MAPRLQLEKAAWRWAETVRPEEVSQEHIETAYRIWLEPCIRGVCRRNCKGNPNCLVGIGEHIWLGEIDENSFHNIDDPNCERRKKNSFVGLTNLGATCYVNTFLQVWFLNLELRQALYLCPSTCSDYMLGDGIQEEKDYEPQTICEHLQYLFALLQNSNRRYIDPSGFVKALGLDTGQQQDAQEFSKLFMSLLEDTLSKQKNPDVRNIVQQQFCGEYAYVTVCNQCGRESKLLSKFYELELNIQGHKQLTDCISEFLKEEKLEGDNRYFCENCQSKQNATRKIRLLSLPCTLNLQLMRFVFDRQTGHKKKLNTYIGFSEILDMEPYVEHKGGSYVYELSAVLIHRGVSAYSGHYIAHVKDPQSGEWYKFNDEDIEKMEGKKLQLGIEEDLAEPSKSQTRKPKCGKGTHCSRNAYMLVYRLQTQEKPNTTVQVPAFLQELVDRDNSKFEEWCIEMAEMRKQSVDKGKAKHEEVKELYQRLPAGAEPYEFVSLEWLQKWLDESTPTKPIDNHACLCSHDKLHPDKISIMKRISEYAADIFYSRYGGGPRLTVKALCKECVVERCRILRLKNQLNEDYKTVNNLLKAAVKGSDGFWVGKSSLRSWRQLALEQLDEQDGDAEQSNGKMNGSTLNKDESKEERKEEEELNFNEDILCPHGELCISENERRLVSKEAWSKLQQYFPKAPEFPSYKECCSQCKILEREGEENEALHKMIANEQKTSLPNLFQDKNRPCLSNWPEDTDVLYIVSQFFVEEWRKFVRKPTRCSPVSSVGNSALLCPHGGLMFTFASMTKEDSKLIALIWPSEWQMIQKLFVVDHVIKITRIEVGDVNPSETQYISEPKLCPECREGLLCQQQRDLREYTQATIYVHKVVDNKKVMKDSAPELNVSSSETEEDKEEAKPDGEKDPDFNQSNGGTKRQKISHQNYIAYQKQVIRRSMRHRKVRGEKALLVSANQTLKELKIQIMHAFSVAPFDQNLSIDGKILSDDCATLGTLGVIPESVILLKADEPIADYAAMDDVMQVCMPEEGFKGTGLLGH
In short: as §1

[5] = target: T4, USP5 (UniProt P45974)
T4 sequence (whole entry): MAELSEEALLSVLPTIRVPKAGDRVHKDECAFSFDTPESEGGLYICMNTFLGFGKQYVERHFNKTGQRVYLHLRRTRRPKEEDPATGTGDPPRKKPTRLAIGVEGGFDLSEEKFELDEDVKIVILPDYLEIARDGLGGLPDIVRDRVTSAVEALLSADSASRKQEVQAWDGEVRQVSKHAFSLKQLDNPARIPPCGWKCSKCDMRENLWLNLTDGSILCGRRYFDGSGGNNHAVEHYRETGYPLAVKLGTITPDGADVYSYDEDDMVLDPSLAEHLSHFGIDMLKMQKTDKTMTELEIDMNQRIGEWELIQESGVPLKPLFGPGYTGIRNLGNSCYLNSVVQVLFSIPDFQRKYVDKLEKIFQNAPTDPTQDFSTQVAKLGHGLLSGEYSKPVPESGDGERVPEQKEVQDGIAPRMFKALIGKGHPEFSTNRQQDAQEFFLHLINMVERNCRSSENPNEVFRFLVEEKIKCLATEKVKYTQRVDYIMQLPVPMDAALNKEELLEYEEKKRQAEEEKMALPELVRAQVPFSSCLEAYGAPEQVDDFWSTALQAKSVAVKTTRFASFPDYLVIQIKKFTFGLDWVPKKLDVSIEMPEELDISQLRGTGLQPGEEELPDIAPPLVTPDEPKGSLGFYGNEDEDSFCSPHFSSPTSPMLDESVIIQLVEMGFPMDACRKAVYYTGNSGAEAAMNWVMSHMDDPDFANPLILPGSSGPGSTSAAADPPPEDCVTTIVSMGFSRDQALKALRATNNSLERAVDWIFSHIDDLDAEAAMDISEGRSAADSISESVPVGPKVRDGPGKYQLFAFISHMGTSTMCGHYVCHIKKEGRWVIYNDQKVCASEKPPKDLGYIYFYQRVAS
In short: as §1

[6] = target: USP54 (UniProt Q70EL1)
In short: as §1

[7] = target: USP7 (UniProt Q93009)
In short: as §1

[8] = target: T5, USP8 (UniProt P40818)
T5 sequence (whole entry): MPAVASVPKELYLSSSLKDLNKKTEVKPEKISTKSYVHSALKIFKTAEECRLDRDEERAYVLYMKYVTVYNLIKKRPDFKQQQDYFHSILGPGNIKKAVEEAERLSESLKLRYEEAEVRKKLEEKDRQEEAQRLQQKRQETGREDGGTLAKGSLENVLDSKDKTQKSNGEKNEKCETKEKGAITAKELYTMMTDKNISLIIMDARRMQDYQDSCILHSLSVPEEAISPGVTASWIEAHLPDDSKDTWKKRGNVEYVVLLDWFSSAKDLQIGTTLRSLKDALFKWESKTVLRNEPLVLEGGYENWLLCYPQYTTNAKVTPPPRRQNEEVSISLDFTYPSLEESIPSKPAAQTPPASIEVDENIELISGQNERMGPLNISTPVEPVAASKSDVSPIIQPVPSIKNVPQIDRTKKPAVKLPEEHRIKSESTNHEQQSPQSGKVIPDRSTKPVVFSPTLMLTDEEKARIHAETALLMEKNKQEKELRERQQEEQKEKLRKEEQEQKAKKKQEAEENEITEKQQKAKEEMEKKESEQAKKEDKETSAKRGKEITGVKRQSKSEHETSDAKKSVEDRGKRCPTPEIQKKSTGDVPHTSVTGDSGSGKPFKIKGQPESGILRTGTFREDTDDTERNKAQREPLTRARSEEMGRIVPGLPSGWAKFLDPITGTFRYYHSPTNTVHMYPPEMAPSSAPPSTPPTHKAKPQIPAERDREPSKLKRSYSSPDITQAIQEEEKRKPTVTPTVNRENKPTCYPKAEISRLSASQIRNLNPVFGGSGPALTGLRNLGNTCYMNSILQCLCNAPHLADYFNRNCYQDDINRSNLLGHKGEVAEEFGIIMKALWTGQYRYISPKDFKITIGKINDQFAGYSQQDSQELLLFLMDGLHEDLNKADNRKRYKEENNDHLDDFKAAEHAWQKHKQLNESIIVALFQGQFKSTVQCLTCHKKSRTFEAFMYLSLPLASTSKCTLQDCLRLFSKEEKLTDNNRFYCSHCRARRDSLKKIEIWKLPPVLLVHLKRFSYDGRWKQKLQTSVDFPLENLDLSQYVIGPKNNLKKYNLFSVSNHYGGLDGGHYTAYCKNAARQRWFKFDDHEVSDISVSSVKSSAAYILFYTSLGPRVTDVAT
In short: as §1

Measured: log2 ratio of Biotin-Ahx-Ub-VS probe labelling

Chain of USP54 (Q70EL1 whole entry): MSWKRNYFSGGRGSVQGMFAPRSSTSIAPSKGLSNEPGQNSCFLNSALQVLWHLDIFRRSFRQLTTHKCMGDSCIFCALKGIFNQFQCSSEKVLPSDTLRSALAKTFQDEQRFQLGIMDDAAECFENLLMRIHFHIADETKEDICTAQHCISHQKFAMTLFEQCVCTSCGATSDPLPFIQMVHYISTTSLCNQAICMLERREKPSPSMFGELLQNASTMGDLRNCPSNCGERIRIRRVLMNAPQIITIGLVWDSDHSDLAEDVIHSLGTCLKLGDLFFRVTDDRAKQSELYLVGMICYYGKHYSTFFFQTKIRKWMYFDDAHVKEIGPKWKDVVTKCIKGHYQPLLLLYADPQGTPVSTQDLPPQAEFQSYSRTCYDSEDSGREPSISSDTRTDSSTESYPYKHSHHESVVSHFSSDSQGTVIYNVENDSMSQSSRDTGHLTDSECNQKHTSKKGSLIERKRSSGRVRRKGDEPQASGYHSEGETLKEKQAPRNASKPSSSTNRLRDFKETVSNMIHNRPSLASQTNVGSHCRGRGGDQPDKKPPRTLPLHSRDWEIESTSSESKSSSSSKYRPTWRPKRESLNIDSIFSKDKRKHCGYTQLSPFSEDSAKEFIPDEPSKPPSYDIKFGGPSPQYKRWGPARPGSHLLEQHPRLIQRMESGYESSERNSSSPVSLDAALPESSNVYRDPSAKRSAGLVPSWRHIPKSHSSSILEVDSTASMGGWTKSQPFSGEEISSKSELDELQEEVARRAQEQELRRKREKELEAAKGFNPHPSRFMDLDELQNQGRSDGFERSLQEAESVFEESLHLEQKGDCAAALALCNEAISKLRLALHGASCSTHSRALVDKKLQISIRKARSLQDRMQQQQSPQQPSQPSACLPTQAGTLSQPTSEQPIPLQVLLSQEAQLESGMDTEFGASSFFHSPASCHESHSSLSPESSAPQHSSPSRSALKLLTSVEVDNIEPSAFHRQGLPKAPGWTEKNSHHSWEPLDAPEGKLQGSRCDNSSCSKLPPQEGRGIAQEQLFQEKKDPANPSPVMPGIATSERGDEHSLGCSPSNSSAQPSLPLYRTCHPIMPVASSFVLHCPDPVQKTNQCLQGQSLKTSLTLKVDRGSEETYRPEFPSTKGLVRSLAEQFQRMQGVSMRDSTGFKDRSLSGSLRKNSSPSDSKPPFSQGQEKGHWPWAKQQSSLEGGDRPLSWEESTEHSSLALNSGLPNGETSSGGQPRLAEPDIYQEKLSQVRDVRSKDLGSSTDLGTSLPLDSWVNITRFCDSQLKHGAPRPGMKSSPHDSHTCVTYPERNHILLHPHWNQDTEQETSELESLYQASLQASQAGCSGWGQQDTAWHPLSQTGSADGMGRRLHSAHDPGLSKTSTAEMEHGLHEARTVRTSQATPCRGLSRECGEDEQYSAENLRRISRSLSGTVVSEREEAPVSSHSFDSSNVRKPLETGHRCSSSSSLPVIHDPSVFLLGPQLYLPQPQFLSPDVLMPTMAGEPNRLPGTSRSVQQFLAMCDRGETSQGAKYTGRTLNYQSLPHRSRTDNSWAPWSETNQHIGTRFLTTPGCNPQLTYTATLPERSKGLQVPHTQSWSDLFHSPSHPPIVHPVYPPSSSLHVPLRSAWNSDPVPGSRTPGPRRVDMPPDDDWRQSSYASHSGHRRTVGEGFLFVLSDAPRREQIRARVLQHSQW
Chain of USP7 (Q93009 whole entry, looked up): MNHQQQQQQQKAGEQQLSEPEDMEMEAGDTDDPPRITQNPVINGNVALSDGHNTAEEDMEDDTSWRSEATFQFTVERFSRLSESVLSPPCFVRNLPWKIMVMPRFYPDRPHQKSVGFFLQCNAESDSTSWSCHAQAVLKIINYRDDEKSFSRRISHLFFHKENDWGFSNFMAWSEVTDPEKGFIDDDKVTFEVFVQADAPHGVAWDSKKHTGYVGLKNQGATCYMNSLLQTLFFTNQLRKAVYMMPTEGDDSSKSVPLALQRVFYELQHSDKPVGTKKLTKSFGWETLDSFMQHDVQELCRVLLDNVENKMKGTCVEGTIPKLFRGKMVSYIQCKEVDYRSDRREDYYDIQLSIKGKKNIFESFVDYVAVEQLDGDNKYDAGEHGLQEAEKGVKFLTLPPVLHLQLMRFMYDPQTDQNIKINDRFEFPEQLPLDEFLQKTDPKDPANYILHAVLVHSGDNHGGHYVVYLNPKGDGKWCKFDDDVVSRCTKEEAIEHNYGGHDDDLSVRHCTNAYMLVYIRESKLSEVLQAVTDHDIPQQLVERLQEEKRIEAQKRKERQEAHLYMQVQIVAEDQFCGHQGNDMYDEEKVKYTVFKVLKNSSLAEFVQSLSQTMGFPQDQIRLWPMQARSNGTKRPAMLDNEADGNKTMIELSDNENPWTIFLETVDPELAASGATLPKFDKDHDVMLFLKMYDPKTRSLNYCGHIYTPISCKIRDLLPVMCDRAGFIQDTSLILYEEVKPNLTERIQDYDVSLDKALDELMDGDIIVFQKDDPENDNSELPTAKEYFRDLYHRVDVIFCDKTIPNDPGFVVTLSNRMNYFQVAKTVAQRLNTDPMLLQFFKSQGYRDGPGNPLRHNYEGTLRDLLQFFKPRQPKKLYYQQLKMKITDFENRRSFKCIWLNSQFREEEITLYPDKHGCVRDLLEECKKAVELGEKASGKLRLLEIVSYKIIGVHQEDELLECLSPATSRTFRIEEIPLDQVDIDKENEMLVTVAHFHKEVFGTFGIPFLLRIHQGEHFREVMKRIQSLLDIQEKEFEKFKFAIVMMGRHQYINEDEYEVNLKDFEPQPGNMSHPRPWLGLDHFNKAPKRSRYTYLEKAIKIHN
Chain of USP46 (P62068 whole entry): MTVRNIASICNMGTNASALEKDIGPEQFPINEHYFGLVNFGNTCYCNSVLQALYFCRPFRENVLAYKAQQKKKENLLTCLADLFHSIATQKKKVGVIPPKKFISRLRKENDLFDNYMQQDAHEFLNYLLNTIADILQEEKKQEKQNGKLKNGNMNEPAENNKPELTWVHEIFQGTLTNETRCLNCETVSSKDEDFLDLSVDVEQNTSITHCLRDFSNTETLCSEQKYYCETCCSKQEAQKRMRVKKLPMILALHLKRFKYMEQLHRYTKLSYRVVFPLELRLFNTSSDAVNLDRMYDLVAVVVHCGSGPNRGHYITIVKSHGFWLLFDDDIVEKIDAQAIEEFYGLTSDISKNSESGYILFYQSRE

Cl.O=C(CCl)N1CC(c2ccc(Br)cn2)C1
active: [7] -1.29
inactive: [1] 0.0546 | [2] -0.129 | [3] -0.944 | [4] -0.383 | [5] 0.197 | [6] 0.556 | [8] -0.318
